Laboratory results published in PubChem BioAssay AID1508622 (National Center for Advancing Translational Sciences (NCATS), 2021).
Activity calls are given as the source filed them. Where a call stands in place of a potency, no number is given. Calls follow the shape of the dose curve; as a rule, active = well fitted activation curve with a large enough effect; inconclusive = small, poorly fitted or top-dose-only effect; inactive = no such curve, though single readings can be large or run the other way.

Test: Confirmatory qHTS for Identification of Small Molecule Activators of Huntingtin-Antisense Promoter Activity
Conditions: HEK293 HTT-AS promoter firefly luciferase reporter, 24 h; series mostly up to 57.5 µM
Procedure, shortened: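 2,500 luciferase reporter HEK293 cells/well; 24 h culture; cpds up to 57.5 uM final, PTC124 50 uM ctrl; 24 h, 37C; Dual-Glo FLuc reagent, 10 min RT; lum. Norm.: vehicle 0%, zero RLU -100%.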
Potency is read from the fitted curve at half-maximal effect.

| Structure (SMILES) | Potency |
| --- | --- |
| O=C(Nc1cccc(C(=O)N2CCN(c3ccc(Cl)cc3)CC2)c1)c1nsc2ccccc12 | 0.151 µM (active) |
| O=C(Nc1cccc(Cl)c1)C1CCCN(c2nn3cc(-c4ccc(F)cc4)nc3s2)C1 (centres undefined) | inactive |
| COc1ccc(Cn2c(SCc3ccc(C(=O)NC4CCCCC4)cc3)nc3ccncc32)cc1 | inactive |
| CCC(Oc1ccccc1)C(=O)N1CCN(Cc2cc(=O)n3nc(-c4cccc(C)c4)sc3n2)CC1 (centres undefined) | inactive |
| Cc1cccc(C2C=C(c3ccc(F)cc3)Nc3nc4ccccc4n32)c1 (centres undefined) | 1.07 µM (active) |
| Cc1cccc(CSc2cn(CC(=O)N3CCOCC3)c3ccccc23)c1 | 3.01 µM (active) |
| Cc1cc(N2CCCCC2)nc2ccc(NC(=O)/C=C/c3ccc(OC(C)C)cc3)cc12 | inactive |
| Cc1cc(C)c(S(=O)(=O)NCCc2csc3nc(-c4ccc(Cl)cc4)nn23)c(C)c1 | inactive |
| Cc1ccc(NC(=O)c2cc(S(=O)(=O)N3CCc4ccccc43)ccc2F)cc1Cl | inactive |
| CCOC(=O)C1CCC(CN(Cc2ccccc2)S(=O)(=O)c2ccc(Cl)cc2)CC1 (centres undefined) | inactive |
| Cc1ccccc1Nc1sc(C(=O)c2ccc(F)cc2)c(N)c1C(=O)NCCc1ccccc1 | inactive |
| COc1ccc(C2(CNC(=O)C(=O)Nc3cccc(C(F)(F)F)c3)CCCC2)cc1OC | inactive |
| CC(=O)c1cccc(NS(=O)(=O)c2cccc(S(=O)(=O)c3ccc(Br)cc3)c2)c1 | inactive |
| Cc1nc2nncn2c(NCc2ccc(Cl)cc2)c1C | inactive |
| CCN(CC)c1ccc(NC(=O)COCc2cc(-c3ccc4c(c3)OCO4)on2)c(C)c1 | inactive |
| CCOc1ccc(C(=O)Nc2ccc(-n3nncc3-c3ccc(OC)cc3)cc2)cc1 | inactive |
| Cc1cccc(NC(=O)Cn2c(=O)oc3cc(S(=O)(=O)N4CCCCCC4)ccc32)c1 | inactive |
| COc1ccc(-c2noc(N3CCN(c4cccc(C)c4C)CC3)n2)cc1OC | inactive |
| COc1cc(OC)cc(C(=O)Nc2ccc3c(c2)CCCN3C(=O)c2cccs2)c1 | inactive |
| CC(C)C[C@@H](C=O)NC(=O)[C@H](CC(C)C)NC(=O)[C@H](CC(C)C)NC(=O)OCc1ccccc1 | inactive |

| Structure (SMILES) | Potency |
| --- | --- |
| COc1cc(Cn2c(=O)oc3ccc(C)cc32)ccc1OCCC(C)C | inactive |
| COc1ccccc1CNC(=O)c1ccc(N2CCCC2)c(NC(=O)NCc2ccc(C)cc2)c1 | inactive |
| COc1ccc(-c2noc(N3CCN(c4cccc(Cl)c4)CC3)n2)cc1OC | inactive |
| Cc1ccc(CCNC(=O)C(C)n2nc(C)c3c(C)n(-c4ccc(C)cc4)nc3c2=O)cc1 (centres undefined) | inactive |
| Cc1ccc(C(=O)Nc2ccc(S(=O)(=O)N(Cc3ccccc3)c3ccccc3)cc2)cc1 | inactive |
| COc1ccc(CCNC(=O)c2ccc3c(c2)N(Cc2ccc(F)cc2)CCS3)cc1OC | inactive |
| COc1ccc(NC(=O)Cn2c(SCc3ccc(F)cc3)nc3cccnc32)cc1OC | inactive |
| CCOc1ccc(/C=C/c2nc(C#N)c(NCc3ccccc3)o2)cc1 | inactive |
| CCc1cccc2sc(N3CCN(C(=O)c4cc5ccccc5cc4OC)CC3)nc12 | inactive |
| COc1ccc(-c2noc(CSc3nc4ccccc4[nH]3)n2)cc1OC | inactive |
| Cc1cccc(N2CCN(S(=O)(=O)c3ccc(F)c(C(=O)Nc4cccc(Cl)c4C)c3)CC2C)c1 (centres undefined) | inactive |
| COc1ccccc1N1CCN(C(=O)C2CCCN(S(=O)(=O)c3ccc4c(c3)CCCN4C(C)=O)C2)CC1 (centres undefined) | inactive |
| COc1cccc(C(=O)Nc2ccc(S(=O)(=O)N(Cc3ccccc3)c3ccccc3)cc2)c1 | inactive |
| O=C(CCCn1ccc2cc(S(=O)(=O)N3CCCC3)ccc21)NCc1ccc(Cl)cc1 | inactive |
| Cc1c(NS(C)(=O)=O)cccc1-c1nc2ccccc2s1 | inactive |
| CC(C)c1ccc(CNC(=O)c2ccc(N3CCCC3)c(NC(=O)NCc3ccccc3)c2)cc1 | inactive |
| Cc1ccc(S(=O)(=O)NCCc2csc(-c3cccc(F)c3)n2)cc1 | inactive |
| CCc1ccc(NC(=O)c2ccc(F)c(S(=O)(=O)N(C)C3CCCCC3)c2)cc1 | inactive |
| C1=CCOCc2cc(ccc2OCCN2CCCC2)Nc2nccc(n2)-c2cccc(c2)OCC1 | inactive |
